# Inconclusive results are not listed. Where a structure was tested more than once in an assay, its records may differ in their call. Activity calls are given as the source filed them. The call rests on the fitted dose curve.
# Target: Progesterone receptor (Homo sapiens) (UniProt P06401)
# Assay: qHTS assay to identify small molecule agonists of the progesterone receptor (PR) signaling pathway (AID 1346784); further: nearly all actives have a fitted effect of over 30% in size
# Details: PR-UAS-bla HEK293T, beta-lactamase FRET ratio, 16 h; series mostly up to 92.4 µM; activation: at the top concentration
# Text: U.S. Tox21 Program National Center for Advancing Translational Sciences [NCATS] NIH Chemical Genomics Center [NCGC] U.S. Environmental Protection Agency [EPA] National Institutes of Environmental Health Sciences [NIEHS] National Toxicology Program [NTP] U.S. Food and Drug Administration [FDA] […] Endocrine disrupting chemicals (EDCs) and their interactions with steroid hormone receptors like PR causes disruption of normal endocrine function. To identify the compounds that activate PR signaling, a PR-UAS-bla GripTite cell line i.e. PR-UAS-bla HEK 293T (Invitrogen, Carlsbad, CA, USA) containing a beta-lactamase reporter gene under the control of an Upstream Activator Sequence (UAS) was used to screen Tox21 10K compound library.
# Tox21 Assay Protocol Summary: PR-UAS-bla HEK 293T cells were dispensed at 3,000 cells/5 uL of assay medium containing 2% charcoal stripped FBS per well into black wall/clear-bottom 1536-well plates using a Multidrop Combi (ThermoFisher Scientific, Waltham, MA) dispenser. After the assay plates were incubated at a 37C and 5% CO2 for 6hr, 23 nL of compounds dissolved in DMSO, positive controls or DMSO only was transferred to the assay plate by a Pintool station (Kalypsys, San Diego, CA). The plates were incubated at 37C and 5% CO2 for 16hr. Then 1 uL of LiveBLAzer B/G FRET substrate was added using a BioRAPTR FRD (Flying Reagent Dispenser, Aurora Discovery, San Diego, CA). After the plates were incubated at room temperature for 2 hours, fluorescence intensity was measured by an Envision plate reader (PerkinElmer, Shelton, CT).
# On the % scale 0 is the no-effect control and ±100 the full control effect; potency means the concentration at half of the fitted maximal effect.
# Sequence of Progesterone receptor (Homo sapiens) (P06401 whole entry, looked up): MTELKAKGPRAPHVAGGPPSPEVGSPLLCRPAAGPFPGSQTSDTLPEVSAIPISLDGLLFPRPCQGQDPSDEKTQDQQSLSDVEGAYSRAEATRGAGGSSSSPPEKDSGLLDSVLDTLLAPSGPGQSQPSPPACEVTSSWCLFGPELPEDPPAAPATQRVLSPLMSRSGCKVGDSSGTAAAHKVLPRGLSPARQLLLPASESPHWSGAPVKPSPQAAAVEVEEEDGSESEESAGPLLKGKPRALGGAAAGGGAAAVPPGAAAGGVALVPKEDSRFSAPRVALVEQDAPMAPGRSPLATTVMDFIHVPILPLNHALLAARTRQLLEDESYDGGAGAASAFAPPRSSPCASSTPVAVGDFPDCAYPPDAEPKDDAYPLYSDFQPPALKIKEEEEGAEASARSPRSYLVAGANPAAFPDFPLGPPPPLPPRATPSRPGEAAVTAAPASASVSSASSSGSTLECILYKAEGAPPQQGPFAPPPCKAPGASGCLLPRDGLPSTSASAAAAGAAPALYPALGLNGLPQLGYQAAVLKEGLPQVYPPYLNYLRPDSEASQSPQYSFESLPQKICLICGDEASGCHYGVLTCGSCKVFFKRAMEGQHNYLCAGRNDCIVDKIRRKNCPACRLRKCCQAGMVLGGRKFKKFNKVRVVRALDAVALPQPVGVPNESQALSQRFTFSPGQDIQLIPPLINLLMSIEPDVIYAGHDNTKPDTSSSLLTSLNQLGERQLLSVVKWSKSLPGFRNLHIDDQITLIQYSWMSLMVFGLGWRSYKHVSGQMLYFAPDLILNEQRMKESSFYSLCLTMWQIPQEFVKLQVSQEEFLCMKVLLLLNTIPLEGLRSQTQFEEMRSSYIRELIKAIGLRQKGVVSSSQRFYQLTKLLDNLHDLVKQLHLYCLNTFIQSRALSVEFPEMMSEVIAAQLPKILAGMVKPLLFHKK
Structure (SMILES),activation,Potency
CC(C)[C@]12CC(=O)[C@H](C)[C@H]1C2,-0.635% (inactive),
O=C(Cl)OCc1ccccc1,2.87% (inactive),
CC1=C2[C@H]3OC(=O)[C@@H](C)[C@@H]3CC[C@@]2(C)C=CC1=O,-1.27% [at 42.5 µM] (inactive),
ClC1=C(Cl)C2(Cl)C(CBr)CC1(Cl)C2(Cl)Cl (stereo not given),,inactive
Cc1ccc2cc(C)ccc2c1,0.154% (inactive),
[O-][Br+2]([O-])O,1.89% [at 42.5 µM] (inactive),
CCN[C@@H](C)Cc1ccccc1,0.94% (inactive),
c1ccc2c(c1)CCNC2,3.48% (inactive),
COc1ccc(C=O)cc1O,-0.721% (inactive),
CCCCCCCC(=O)Cl,-1.41% (inactive),
CCOC(=O)C(SP(=S)(OC)OC)c1ccccc1 (stereo not given),2.66% (inactive),
NNC(N)=O,-1.17% (inactive),
CCCOC(=O)c1cncn1C(C)c1ccccc1 (stereo not given),-2.2% [at 42.5 µM] (inactive),
OP(O)c1ccccc1,0.488% (inactive),
N#CN,-1.68% [at 240 µM] (inactive),
CCOC(=O)CC(SP(=S)(OC)OC)C(=O)OCC (stereo not given),,1.37 µM (active) and inactive
CCN(CC)CCOC(=O)C(O)(c1ccccc1)c1ccccc1,-1.28% [at 42.5 µM] (inactive),
CC(C)(O)C(Cl)(Cl)Cl,-0.947% [at 42.5 µM] (inactive),
CC(Cc1ccccc1)NCCn1cnc2c1c(=O)n(C)c(=O)n2C (stereo not given),-0.008% (inactive),
CC[C@@H](CO)NC(=O)[C@@H]1C=C2c3cccc4[nH]cc(c34)C[C@H]2N(C)C1,-0.705% [at 42.5 µM] (inactive),

Structure (SMILES),activation,Potency
CC(C)(C)NC[C@H](O)c1ccc(O)cc1Cl,-0.873% [at 42.5 µM] (inactive),
O=C1CC(=O)NC(=O)N1,-0.441% (inactive),
O=[N+]([O-])CCO,0.711% (inactive),
CCN(CC)C1CCCCC1,0.145% (inactive),
O=P(O)(O)c1ccccc1,-0.314% (inactive),
O=C(Cl)CCl,-0.436% (inactive),
CC(C)(N)Cc1ccccc1Cl,-0.309% [at 42.5 µM] (inactive),
O=C(O)C(Br)(Br)Br,-0.527% (inactive),
CN(C)CCc1c[nH]c2cccc(OP(=O)(O)O)c12,1.75% (inactive),
COC(=O)[C@@H](N)CCCN/C(N)=N/[N+](=O)[O-],-0.111% [at 42.5 µM] (inactive),
COc1cc(CC(C)N)cc(OC)c1OC (stereo not given),-0.0984% (inactive),
CCOP(=S)(OCC)Oc1ccc(Cl)cc1Cl,5.34% (inactive),
Cl/C=C/CCl,1.25% (inactive),
O=C(O)c1c(Cl)ccc2cc(Cl)cnc12,0.154% (inactive),
CCNP(=S)(OC)O/C(C)=C/C(=O)OC(C)C (stereo not given),-1.51% (inactive),
N=C(N)[Se],-2.5% (inactive),
CC(C)C(C)(N)C#N (stereo not given),0.452% (inactive),
Cn1c(CCCC(=O)O)nc2cc(N(CCCl)CCCl)ccc21,-0.0174% [at 42.5 µM] (inactive),
CC(C)N(Cc1ccccc1)C(=O)C(C)(C)C,2.31% (inactive),
O=S1(=O)OCCO1,1.22% (inactive),

# Reference: PubChem BioAssay (Tox21)
